In PubChem BioAssay AID1159580 (chemical genetic matrix, 2015):
The whole screen tested about 5,500 compounds, of which about 2,000 (36%) were called active. Another 18% or so got no clear call; they are omitted. Cut-off read from the data, not from the text of the source: active = normalized growth mostly below about 0.91 (no sharp cut-off); inconclusive = no clear call, values can overlap the other calls; inactive = mostly above about 0.92. The list shows a part of the results.

Test: chemical genetic growth profiling, strain panel (AID 1159580);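 note: tested at 20 µM; growth read once vehicle control cultures reached saturation at 30 °C; 1 = growth at the plate median or of vehicle wells; lower values mean less growth of the strain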
Details: growth OD

Measured: normalized growth

Cn1c(=O)c2c(ncn2CCCl)n(C)c1=O
inactive: S. cerevisiae deletion strains, locus YAL013W, strain DEP1, hits give low values 1 | S. cerevisiae deletion strains, locus YBR021W, strain FUR4, hits give low values 0.995 | S. cerevisiae deletion strains, locus YBR229C, strain ROT2, hits give low values 0.997 | S. cerevisiae deletion strains, locus YCL029C, strain bik1, hits give low values 1.03 | S. cerevisiae deletion strains, locus YDL035C, strain GPR1, hits give low values 1 | S. cerevisiae deletion strains, locus YDL074C, strain BRE1, hits give low values 0.999 | S. cerevisiae deletion strains, locus YDL101C, strain DUN1, hits give low values 1.01 | S. cerevisiae deletion strains, locus YDL134C, strain PPH21, hits give low values 1 | S. cerevisiae deletion strains, locus YDL185W, strain tfp1, hits give low values 1.01 | S. cerevisiae deletion strains, locus YDL192W, strain arf1, hits give low values 1.02 | S. cerevisiae deletion strains, locus YDR101C, strain arx1, hits give low values 0.995 | S. cerevisiae deletion strains, locus YDR150W, strain NUM1, hits give low values 0.998 | S. cerevisiae deletion strains, locus YDR162C, strain NBP2, hits give low values 1 | S. cerevisiae deletion strains, locus YDR318W, strain mcm21, hits give low values 1.02 | S. cerevisiae deletion strains, locus YDR388W, hits give low values 1.01 | S. cerevisiae deletion strains, locus YDR502C, strain sam2, hits give low values 1.02 | S. cerevisiae deletion strains, locus YEL061C, strain CIN8, hits give low values 0.998 | S. cerevisiae deletion strains, locus YER110C, hits give low values 1.02 | S. cerevisiae deletion strains, locus YER155C, strain BEM2, hits give low values 0.997 | S. cerevisiae deletion strains, locus YER167W, strain BCK2, hits give low values 1.01 | S. cerevisiae deletion strains, locus YGL078C, strain dbp3, hits give low values 1.02 | S. cerevisiae deletion strains, locus YGL086W, strain mad1, hits give low values 1.01 | S. cerevisiae deletion strains, locus YGL248W, strain PDE1, hits give low values 1 | S. cerevisiae deletion strains, locus YGR078C, strain PAC10, hits give low values 0.975 | S. cerevisiae deletion strains, locus YGR135W, strain pre9, hits give low values 0.995 | S. cerevisiae deletion strains, locus YGR229C, strain SMI1, hits give low values 0.987 | S. cerevisiae deletion strains, locus YGR252W, strain gcn5, hits give low values 1.03 | S. cerevisiae deletion strains, locus YHR030C, strain SLT2, hits give low values 1 | S. cerevisiae deletion strains, locus YHR079C, strain IRE1 (second series), hits give low values 1.02 | S. cerevisiae deletion strains, locus YHR094C, strain hxt1, hits give low values 1.01 | S. cerevisiae deletion strains, locus YHR129C, strain ARP1, hits give low values 1 | S. cerevisiae deletion strains, locus YHR200W, strain rpn10, hits give low values 1.03 | S. cerevisiae deletion strains, locus YIL066C, strain RNR3, hits give low values 1.02 | S. cerevisiae deletion strains, locus YIL073C, strain SPO22, hits give low values 1.08 | S. cerevisiae deletion strains, locus YIL125W, strain kgd1, hits give low values 1.02 | S. cerevisiae deletion strains, locus YIR030C, strain dcg1, hits give low values 1.03 | S. cerevisiae deletion strains, locus YJL095W, strain BCK1, hits give low values 0.992 | S. cerevisiae deletion strains, locus YJL134W, strain LCB3, hits give low values 1.01 | S. cerevisiae deletion strains, locus YJL168C, strain set2, hits give low values 1.02 | S. cerevisiae deletion strains, locus YJL187C, strain SWE1 (second series), hits give low values 1 | S. cerevisiae deletion strains, locus YJR043C, strain POL32, hits give low values 0.998 | S. cerevisiae deletion strains, locus YJR075W, strain HOC1, hits give low values 0.987 | S. cerevisiae deletion strains, locus YKL009W, strain mrt4, hits give low values 1.03 | S. cerevisiae deletion strains, locus YKL068W, hits give low values 1.02 | S. cerevisiae deletion strains, locus YKL085W, strain MDH1 (second series), hits give low values 1.01 | S. cerevisiae deletion strains, locus YKL085W, strain MDH1, hits give low values 1.01 | S. cerevisiae deletion strains, locus YKL190W, strain CNB1, hits give low values 1 | S. cerevisiae deletion strains, locus YKR001C, strain vps1, hits give low values 1.01 | S. cerevisiae deletion strains, locus YLR039C, strain RIC1, hits give low values 1.04 | S. cerevisiae deletion strains, locus YLR058C, strain SHM2, hits give low values 1.01 | S. cerevisiae deletion strains, locus YLR102C, strain apc9, hits give low values 1.03 | S. cerevisiae deletion strains, locus YLR262C, strain YPT6, hits give low values 1.05 | S. cerevisiae deletion strains, locus YLR268W, strain sec22, hits give low values 0.994 | S. cerevisiae deletion strains, locus YLR330W, strain CHS5, hits give low values 1.01 | S. cerevisiae deletion strains, locus YLR342W, strain FKS1 (second series), hits give low values 1.01 | S. cerevisiae deletion strains, locus YLR371W, strain rom2, hits give low values 1.03 | S. cerevisiae deletion strains, locus YLR418C, strain cdc73, hits give low values 0.992 | S. cerevisiae deletion strains, locus YML016C, strain PPZ1, hits give low values 1 | S. cerevisiae deletion strains, locus YML032C, strain rad52, hits give low values 1.03 | S. cerevisiae deletion strains, locus YML124C, strain tub3, hits give low values 1.02 | S. cerevisiae deletion strains, locus YMR078C, strain ctf18, hits give low values 1.02 | S. cerevisiae deletion strains, locus YMR223W, strain ubp8, hits give low values 1.04 | S. cerevisiae deletion strains, locus YMR263W, strain SAP30, hits give low values 0.995 | S. cerevisiae deletion strains, locus YMR307W, strain GAS1, hits give low values 0.996 | S. cerevisiae deletion strains, locus YNL067W, strain RPL9B, hits give low values 1.01 | S. cerevisiae deletion strains, locus YNL128W, strain TEP1, hits give low values 0.999 | S. cerevisiae deletion strains, locus YNL153C, strain GIM3, hits give low values 0.988 | S. cerevisiae deletion strains, locus YNL233W, strain BNI4, hits give low values 0.994 | S. cerevisiae deletion strains, locus YNL250W, strain rad50, hits give low values 1.04 | S. cerevisiae deletion strains, locus YNL271C, strain bni1, hits give low values 1.02 | S. cerevisiae deletion strains, locus YNL298W, strain CLA4, hits give low values 1.03 | S. cerevisiae deletion strains, locus YNL307C, strain MCK1, hits give low values 1.03 | S. cerevisiae deletion strains, locus YNL322C, strain KRE1, hits give low values 1 | S. cerevisiae deletion strains, locus YNR052C, strain pop2, hits give low values 1.04 | S. cerevisiae deletion strains, locus YOL006C, strain TOP1, hits give low values 1.03 | S. cerevisiae deletion strains, locus YOL012C, strain htz1 0.951 | S. cerevisiae deletion strains, locus YOL147C, strain pex11, hits give low values 1.01 | S. cerevisiae deletion strains, locus YOR061W, strain CKA2, hits give low values 1.01 | S. cerevisiae deletion strains, locus YOR069W, strain VPS5, hits give low values 1 | S. cerevisiae deletion strains, locus YOR136W, strain idh2, hits give low values 1.02 | S. cerevisiae deletion strains, locus YOR144C, strain elg1, hits give low values 1.01 | S. cerevisiae deletion strains, locus YOR184W, strain ser1, hits give low values 1.03 | S. cerevisiae deletion strains, locus YOR316C, strain cot1, hits give low values 1.02 | S. cerevisiae deletion strains, locus YPL055C, strain LGE1, hits give low values 0.999 | S. cerevisiae deletion strains, locus YPL241C, strain CIN2, hits give low values 1 | S. cerevisiae deletion strains, locus YPR119W, strain clb2, hits give low values 1.01 | S. cerevisiae deletion strains, locus YPR141C, strain kar3, hits give low values 1.02 | S. cerevisiae deletion strains, locus YPR163C, strain tif3, hits give low values 1.01 | S. cerevisiae deletion strains, locus YPR167C, strain met16, hits give low values 1.02 | S. cerevisiae deletion strains, strain wtn01, hits give low values 0.997 | S. cerevisiae strains, strain wild type, hits give low values 1
